Mdm2-MdmX inh – inhibitors of human Mdm2/MdmX interaction; inhibition, % at 8 µM; SaOS-2 split-luciferase Mdm2/MdmX complementation, luminescence; AID 485346; 3% of 330,000 active;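 active means inhibition of at least 50% at 8 µM in the primary screen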
Beta apoptosis – blocks beta cell apoptosis | 0.8% of 300,000 active | INS-1E cytokine-induced death, ATP luminescence, 48 h; percent of positive-control rescue, neutral wells zero | protection from apoptosis, % (test concentration not listed);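 active means Every replicate reaches about 75%, or at least half do and their mean reaches it too, limit read from the data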;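 further: 0% = cytokine-treated negative control wells and 100% = positive control rescue; higher means more ATP so stronger rescue from cytokine killing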
Jurkat NFkB inh – lowers PMA/ionomycin-induced NF-kB signal in Jurkat cells | inhibition, % at 4 µM | AID 435003 | PMA/ionomycin-induced NF-kB luciferase reporter, luminescence | 0.53% of 330,000 active; in the data active means inhibition above about 50%
CSC inhib – blocks cancer stem cells | inhibition, % at 7.5 µM | AID 2717 | cancer stem cell-like cells viability, luminescence | 1.1% of 300,000 active; in the data active means inhibition above about 75%; tested in HMLE shEcad cells
697 NFkB inh – lowers PMA/ionomycin-induced NF-kB signal in 697 B cells | 697 B-cell NF-kB luciferase reporter, 16 h | inhibition, % at 4 µM | 0.33% of 330,000 active | AID 435022; in the data active means inhibition above about 35%
Gli-Sufu antag – blocks Gli-Sufu signaling in a luciferase reporter | Sufu-KO-LIGHT fibroblasts, Gli luciferase reporter luminescence | inhibition, % at 5 µM | 0.74% of 340,000 active | AID 588413;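 active means inhibition above about 55%, limit read from the data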;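 further: 0% = DMSO-treated cells and 100% = wells with medium but no cells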
Jurkat NFkB conf – inhibitors of the PMA/ionomycin-induced NF-kB reporter in Jurkat cells, retest | inhibition, % at 4 µM | AID 435020 | 27% of 2,700 active | Jurkat NF-kB luciferase, 16 h | shares compounds with Jurkat NFkB inh;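 active means inhibition reaching about 45% at 4 µM in either replicate, limit read from the data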;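 further: plate controls were PMA/ionomycin stimulated DMSO wells for no effect and unstimulated DMSO wells for full effect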
* = called active by the depositor; / = no result given. Hits are enriched below; roughly 4.5% of the tested compounds scored in any of these assays.

SMILES	Mdm2-MdmX inh	Beta apoptosis	Jurkat NFkB inh	CSC inhib	697 NFkB inh	Gli-Sufu antag	Jurkat NFkB conf
O=C(N/N=C/c1coc2ccc(Cl)cc2c1=O)c1cc(O)cc(O)c1	46	-14	5	-4	16	-6	/
COc1ccc(C(=O)N/N=C/c2c[nH]c3ccccc23)cc1	-4	-3	-52	9	-62	-35	/
Cc1c(C(C)(C)C)sc(=NC(=O)c2ccccc2O)n1C	-103	8	-193	21	-226	-87	-113
CNC1=C(N(C(C)=O)c2ccc(Br)cc2)C(=O)c2ccccc2C1=O	/	131*	/	105*	/	94*	/
CC1CCCN(S(=O)(=O)c2cccc(C(=O)NCC3CCCO3)c2)C1 (centres undefined)	-9	-4	1	-10	7	1	/
COc1ccc(NC(=O)C(=O)NCC(c2ccco2)N2CCc3ccccc32)cc1 (centres undefined)	19	/	64*	35	-66	17	12
O=C(COc1ccc(C(=O)c2ccccc2)cc1)Nc1cccnc1	27	-7	41	0	2	-13	/
O=C(NC1CC(=O)N(c2ccccc2)C1)C1CC1 (centres undefined)	-1	4	2	-12	10	-3	/
CN(C)c1ccc(N=Nc2ccc(S(N)(=O)=O)cc2)cc1	-73	-1	-154	-4	-156	-93	-79
CC(C)c1cc(C(=O)Nc2cccc(Cl)c2)no1	-145	-1	-232	3	-141	-49	-91
COc1ccc(Nc2nc(N3CCCC3)c3ccccc3n2)cc1	48	81*	58*	-10	-24	50	20
COc1ccc(C2CC(c3ccccc3OC(C)=O)=NN2C(=O)/C=C/c2ccccc2)cc1OC (centres undefined)	41	15	12	38	0	8	/
COc1ccc2[nH]c3c(N4CC(C)OC(C)C4)ncnc3c2c1 (centres undefined)	27	6	6	1	30	33	/
Cc1ccc(S(=O)(=O)CCC(=O)OC2CC(C)OC2=O)cc1 (centres undefined)	4	-4	-214	-15	17	-5	13
Cc1cc(C)c2nc(Nc3nc(CSc4nc5ccccc5[nH]4)cc(=O)[nH]3)nc(C)c2c1	/	/	/	/	/	26	/
Cc1c(C)n(Cc2ccc(F)cc2)c2ccc(C(=O)N3CCN(c4ccccn4)CC3)cc12	33	-10	2	19	7	4	/
O=C(Nc1nc2c(s1)COc1ccccc1-2)c1cccs1	30	43	14	21	23	-81	/
N/C(=N\OC(=O)c1ccccc1Cl)c1ccc(Cl)cc1	-31	-2	-166	4	-217	-69	-123
Cc1cc(C)c(CN2CCN(C(=O)Cn3cnc4c(OCc5ccccc5)ncnc43)CC2)c(C)c1	45	77*	59*	/	33	46	59*
Cc1ccsc1/C=C/c1ccc2ccccc2n1	-90	14	-165	-8	-162	-51	-105
CC(C)c1ccc(Nc2nc(CC(=O)O)cs2)cc1	-186	-2	-127	3	-133	-95	/
CCCC(=O)NC(c1ccc(OC)c(OC)c1)c1c(O)ccc2ccccc12 (centres undefined)	19	1	-18	-18	16	4	/
Cc1ccc(NC(=O)/C(Cl)=C/c2ccccc2)cc1C	-198	0	-155	16	-161	-103	-116
CCCc1cc(C(=O)Nc2ccc(CC)cc2)no1	-94	-4	-177	24	-136	-8	-91
COc1cccc(CN(C(=O)c2cccs2)C2CCS(=O)(=O)C2)c1 (centres undefined)	7	-6	3	11	0	1	/
SMILES	Mdm2-MdmX inh	Beta apoptosis	Jurkat NFkB inh	CSC inhib	697 NFkB inh	Gli-Sufu antag	Jurkat NFkB conf
CC(Cn1cncn1)C(=O)N1CCN(S(=O)(=O)c2ccccc2)CC1 (centres undefined)	12	6	2	9	11	0	/
O=C(Nc1nc2ccsc2c(=O)s1)c1ccc(Cl)cc1	-46	-4	-199	6	-143	-63	-108
COc1cc(C(=O)Nc2ccc(Cl)c(C(F)(F)F)c2)cc(OC)c1OC	30	68	9	58	20	30	/
Cc1nn(S(=O)(=O)c2ccc(F)cc2)c(C)c1S(=O)(=O)N1CCOCC1	12	-3	7	10	10	17	/
O=C(NCC1CCCO1)C(=O)N/N=C/c1c(F)cccc1Cl (centres undefined)	-6	-7	-12	/	-1	16	/
Cc1cccc(CNC(=O)c2cc(S(=O)(=O)N3CCOCC3)cn2C)c1	19	-6	3	-4	13	-18	/
CC(C)c1ccc(NC(=O)c2csnn2)cc1	-87	2	-162	5	-175	-70	-109
c1ccc(COc2ncnc3c2ncn3CCCNCc2ccc3c(c2)OCO3)cc1	/	/	/	/	/	6	/
CC1CCCN(C2(O)C(=O)Nc3ccc([N+](=O)[O-])cc32)C1 (centres undefined)	-22	-10	0	-2	9	2	/
OC(CN1C2=NCCN2c2ccccc21)c1ccc2c(c1)OCO2 (centres undefined)	-7	-1	63*	-8	-1	2	12
Clc1ccccc1/C=N/NC1=Nc2cccc3cccc1c23	27	13	-163	1	-163	-58	-86
Cc1ccc(O)c(N=Nc2ccc(S(=O)(=O)N3CCCC3)cc2)c1	-34	2	-37	-6	-62	6	/
CCOC(=O)c1c(NC(C)=O)sc2c(O)cccc12	19	-2	-2	-21	-2	3	/
COc1cc(C(=O)N2CCN(c3cccc(C)c3C)CC2)cc(OC)c1OC	35	23	63*	61	-42	49	43
C(=C\n1nnc2ccccc21)/c1ccc[nH]1	-13	9	8	-1	-13	0	/
Cc1ccc(NC(=O)Nc2nnc(-c3ccccc3)o2)cc1	-13	-1	-15	18	-33	-14	/
CN1CCN(c2ccc(NC(=O)CSc3ccccc3)cc2F)CC1	-26	6	-155	44	-159	-25	-51
CC(C)(C)Nc1ncnc2c1cnn2-c1ccccc1	-98	8	-173	-2	-218	-125	-127
Cc1noc(C)c1COc1ccc(C(=O)NNC(=O)c2ccccc2)cc1	40	/	63*	37	-33	-8	30
Cc1ccc2c(c1)N(C(=O)CSc1nncn1C)C(C)(C)c1ssc(=S)c1-2	3	-1	53*	4	-1	6	-31
COc1nc(N/N=C/c2ccc(-c3ccccc3[N+](=O)[O-])o2)nc(N2CCOCC2)n1	-30	4	-46	-13	-48	6	/
COc1cc(/C=N/N(C)c2ccccc2)ccc1O	-117	-3	-163	31	-182	-97	5
CC(C)Cc1cc(C(=O)Nc2cccc(O)c2)no1	-215	2	-203	-1	14	-5	-112
